SIRT5 inh: sirtuin-5 (human) deacylase inhibition. AID 652115. inhibition, % at 15 µM. Q9NXA8. 330,000 tested, 1.1% active. Purified SirT5, succinyl-peptide AMC, trypsin-coupled fluorescence; in the data active means inhibition above about 15%; inconclusive means no clear call, values can overlap the other calls
DENV2 CPE rescue: inhibitors of DENV2 cytopathic effect; DENV2-infected cells, cytopathic effect rescue, plate reader; CPE inhibition, % at 9.99 µM; 350,000 tested, 1.7% active; in the data active means CPE inhibition above about 20%, passing the limit was not always enough; inconclusive means no clear call, values can overlap the other calls; tested in BHK-21 cells;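 further: 0% = median of neutral control wells and 100% = median of positive control wells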
ERp5 block: blocks human ERp5 reductase activity on insulin; 350,000 tested, 0.05% active; ERp5 insulin aggregation, absorbance 650 nm, 90 min; inhibition, % at 9.99 µM; AID 651711;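 active means mean replicate inhibition above about 25%, with every replicate also reaching it, limit read from the data, passing the limit was not always enough; inconclusive means only one of those two criteria met; inactive means neither criterion met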
Target sequence (Q15084 whole entry, looked up): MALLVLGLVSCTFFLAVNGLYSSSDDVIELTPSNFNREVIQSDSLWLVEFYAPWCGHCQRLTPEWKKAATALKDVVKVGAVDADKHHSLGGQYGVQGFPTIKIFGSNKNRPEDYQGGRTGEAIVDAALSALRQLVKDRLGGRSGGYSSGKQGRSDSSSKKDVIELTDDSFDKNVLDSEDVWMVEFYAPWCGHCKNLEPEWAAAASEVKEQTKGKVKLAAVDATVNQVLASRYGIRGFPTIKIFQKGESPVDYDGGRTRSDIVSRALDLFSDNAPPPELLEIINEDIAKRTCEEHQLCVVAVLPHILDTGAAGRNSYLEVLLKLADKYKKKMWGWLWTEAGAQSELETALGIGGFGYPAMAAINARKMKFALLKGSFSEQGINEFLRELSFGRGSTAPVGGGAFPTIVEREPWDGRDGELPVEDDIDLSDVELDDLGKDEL
Rtt109 HAT inh: inhibitors of Candida albicans Rtt109/Vps75 histone acetyltransferase | Q5AAJ8 | inhibition, % at 34.9 µM | 330,000 tested, 0.16% active | purified Rtt109/Vps75, ThioGlo CoA-SH fluorescence, 4 h | AID 540336;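 active means inhibition of at least 50% in every replicate; inconclusive means best replicate reaches 50% inhibition but some replicates fall short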
PDI turbidity: blocks human protein disulfide isomerase activity. P07237. PDI insulin aggregation turbidity, A650, 90 min. inhibition, % at 10 µM. 350,000 tested, 0.052% active. AID 588391;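 active means mean inhibition across replicates of 30% or more, whatever share of single replicates reach that level; inconclusive means mean inhibition below 30% while every single replicate reaches 30%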
* marks the source's active call; other numbers are inactive results; ? = inconclusive; · = not tested or not shown. The list is not random: actives were taken first. Their share in the collection is about 2.3%.

SMILES	SIRT5 inh	DENV2 CPE rescue	ERp5 block	Rtt109 HAT inh	PDI turbidity
Cc1noc(C)c1S(=O)(=O)Nc1ccc2c(c1)C(=O)N([C@H](C)CO)C[C@@H](C)[C@@H](CN(C)Cc1ccc3c(c1)OCO3)OCCCC[C@H](C)O2	5.8	-7.0	-0.1	·	·
C[C@@H]1CN([C@H](C)CO)C(=O)c2cc(-c3cncnc3)cnc2O[C@H]1CN(C)C(=O)Cc1ccccn1	0.3	-2.5	1.6	·	·
O=C(C[C@H]1CC[C@H](NC(=O)c2ccc3c(c2)OCO3)[C@@H](CO)O1)NC1Cc2ccccc2C1	-2.4	3.6	-1.3	·	·
COC(=O)C[C@H]1CC[C@H]2[C@@H](COC[C@H](O)CN2S(=O)(=O)c2ccccc2OC)O1	17.5*	11.9	-4.8	·	·
CCC(=O)Nc1ccc2c(c1)C(=O)N(C)[C@@H]1CC[C@@H](CC(=O)NCC3CC3)O[C@H]1CO2	-0.4	2.1	-1.2	·	·
Cc1ccc(-n2ncc3c2CCCC3NC(=O)CCc2c(C)noc2C)cc1C (configuration not stated)	0.1	63.8*	-2.3	3.4	-19.8
CCC(=O)N1CC2(C1)[C@H](c1ccccc1)[C@H](CO)N2CC1CCOCC1	-0.1	70.4*	1.4	·	·
COc1ccc2c3c(n(C)c2c1)[C@@H](CO)N(S(=O)(=O)c1ccc(C)cc1)CC31CN(S(=O)(=O)c2ccc(C)cc2)C1	·	62.7*	·	·	·
CO[C@H]1CN(C)C(=O)c2cc(NS(=O)(=O)c3cccc(F)c3)ccc2OC[C@@H](C)NC[C@@H]1C	-2.4	-0.4	5.0	·	·
C=CC[C@@H](CC(=O)N[C@H](CO)Cc1ccccc1)C(=O)N[C@@H](COC(=O)[C@H](CC=C)CC(=O)OC(C)(C)C)Cc1ccccc1	·	78.9*	1.7	0.2	-8.0
CN(C(=O)CSc1nnc(-c2cccs2)n1C1CC1)C1CCS(=O)(=O)C1 (configuration not stated)	4.1	36.6*	-4.3	-13.0	0.3
C[C@H](CO)N1C[C@H](C)[C@H](CN(C)S(=O)(=O)c2ccccc2)Oc2ccc(NC(=O)Nc3ccc4c(c3)OCO4)cc2CC1=O	16.2*	-4.6	-3.5	·	·
C[C@@H]1CCCCO[C@@H](CN(C)C(=O)c2ccncc2)[C@H](C)CN([C@@H](C)CO)C(=O)c2cc(NC(=O)C3CCCCC3)ccc2O1	-1.6	-0.1	2.6	·	·
CO[C@H]1CN(C)C(=O)c2cc(NC(=O)c3ccccc3F)ccc2OC[C@@H](C)NC[C@@H]1C	25.7*	-4.5	4.5	·	·
O=S(=O)(c1cc(F)ccc1F)N1CCN(c2ncccn2)CC1	-4.8	2.6	-1.9	18.3	34.1*
C[C@@H]1CCCCO[C@@H](CN(C)C(=O)Nc2ccc(C(F)(F)F)cc2)[C@H](C)CN([C@@H](C)CO)C(=O)c2cc(NC(=O)Nc3ccc4c(c3)OCO4)ccc2O1	15.5*	-3.2	-0.8	·	·
C[C@H](CO)N1C[C@H](C)[C@@H](CN(C)C(=O)Nc2ccc(F)cc2)Oc2ncc(C3=CCCC3)cc2C1=O	·	26.6*	1.0	·	·
CCCCCCN1C[C@H](O)[C@@H](n2cc(-c3ccc(F)cc3)nn2)C[C@@H]1c1ccc(C)cc1	-3.8	3.3	-4.2	·	-3.9
CCCN(CC(=O)Nc1ccccc1C)C(=O)C1CCN(S(=O)(=O)c2ccc(C)c(C)c2)CC1	1.9	27.0*	-2.2	·	0.7
C[C@@H]1CN([C@H](C)CO)C(=O)Cc2cc(NC(=O)CCC(F)(F)F)ccc2O[C@H]1CN(C)Cc1ccc2c(c1)OCO2	4.2	44.8*	-0.8	·	·
C[C@H](NC(=O)C[C@H]1C[C@H]2c3cc(NC(=O)Nc4ccc(C(F)(F)F)cc4)ccc3O[C@H]2[C@@H](CO)O1)c1ccccc1	2.4	4.1	-1.6	·	·
CCN1C(=O)[C@H]2[C@@H](c3ccc(OC)cc3)N3C(=O)CN(Cc4ccccc4)C(=O)[C@@]3(Cc3ccccc3)[C@H]2C1=O	·	·	-5.1	-5.0	-10.9
CC(C)Cc1ccc(C(C)C(=O)Nc2ccc(O)cc2)cc1 (configuration not stated)	0.3	0.4	-0.5	-2.4	-8.9
C[C@@H]1CN([C@H](C)CO)C(=O)c2cccc(NS(=O)(=O)c3ccc(F)cc3)c2O[C@@H]1CN(C)Cc1ccccc1	5.6	-4.8	3.2	·	·
Cc1ccc(S(=O)(=O)N(C)C[C@H]2OCCCC[C@H](C)Oc3ccc(NC(=O)Nc4ccc(C(F)(F)F)cc4)cc3C(=O)N([C@H](C)CO)C[C@H]2C)cc1	-1.4	-3.8	-9.9	·	·
SMILES	SIRT5 inh	DENV2 CPE rescue	ERp5 block	Rtt109 HAT inh	PDI turbidity
CCN(CC)S(=O)(=O)c1ccc(N2CCOCC2)c(NC(=O)c2ccc3c(c2)OCCO3)c1	2.2	-2.7	0.6	18.1	-5.0
CCCCCCN1C[C@@H](n2cc(C3CC3)nn2)[C@H](O)C[C@@H]1c1ccc(OC)cc1	22.7*	-2.7	1.6	·	5.6
OCC[C@H]1C[C@H](O)[C@@H](O)[C@@]2(Cc3ccccc3CCO2)O1	5.9	?	0.9	-7.5	-0.3
C[C@H](CO)N1C[C@H](C)[C@@H](CN(C)Cc2ccc(F)cc2)Oc2cc(Br)ccc2S1(=O)=O	4.5	-8.0	11.1	·	·
CC(C)(C)[S@](=O)N1Cc2cc(C(=O)NCc3ccncc3)nc(-c3cccc(-c4ccc(C#N)cc4)c3)c2[C@@H]1CCO	·	5.8	-5.7	·	·
O=C(C[C@@H]1CC[C@H]2[C@@H](COC[C@@H](O)CN2C(=O)C2CCCC2)O1)NCc1ccncc1	0.3	-5.2	-20.1	·	·
COc1cc(-c2oc3cc(O)cc(O)c3c(=O)c2O[C@@H]2O[C@H](COC3O[C@@H](C)[C@H](O)[C@@H](O)[C@H]3O)[C@@H](O)[C@H](O)[C@H]2O)ccc1O (some centres not stated)	·	·	-2.0	6.7	55.6*
C[C@@H]1CN([C@@H](C)CO)C(=O)c2cccc(NC(=O)c3ccncc3)c2O[C@H]1CN(C)Cc1ccccc1	23.4*	-5.9	4.4	·	·
CCCCCCSc1cc(-c2nc3cnccn3c2NCCCC)ccc1OC	26.5*	·	-8.1	-34.2	-9.4
CCn1c(C)c(C)c2cc(C(=O)NCCN3CCOCC3)ccc21	0.3	-6.4	4.7	-0.8	-4.7
C[C@H](CO)N1C[C@H](C)[C@@H](CN(C)C(=O)Nc2cc(F)ccc2F)Oc2cc(/C=C/c3ccccc3)ccc2S1(=O)=O	21.4*	0.0	0.7	·	·
O=C1C=C(c2ccc(F)c(Cl)c2)C[C@@H](c2ccc(F)cc2)C1	-0.4	23.3*	1.2	-2.5	2.6
C[C@@H]1O[C@@H](Oc2c(-c3cc(O)c(O)c(O)c3)oc3cc(O)cc(O)c3c2=O)[C@H](O)[C@H](O)[C@H]1O	-0.1	1.4	11.5	6.2	47.4*
C[C@H](O)C#Cc1ccc2c(c1)O[C@H](CN(C)C(=O)c1ccccc1)[C@@H](C)CN([C@H](C)CO)S2(=O)=O	-2.1	-0.6	-1.6	·	·
COc1cccc(-c2ccc3c(c2)O[C@@H](CN(C)C(=O)c2ccccc2F)[C@H](C)CN([C@H](C)CO)S3(=O)=O)c1	6.8	-0.1	-2.9	·	·
Cc1ccn2c(NC3CCCCC3)c(-c3ccc(SC4CCCCC4)cc3)nc2c1	·	37.2*	0.8	·	·
COc1ccc(S(=O)(=O)Nc2ccc3c(c2)CC(=O)N([C@@H](C)CO)C[C@@H](C)[C@H](CN(C)S(=O)(=O)c2ccc(Cl)cc2)O3)cc1	11.9	-9.5	-0.5	·	·
CN(C)C(=O)c1cccc(-c2ccc3n(c2=O)C[C@@H]2N[C@H]3[C@H](C(=O)NC3CCC3)[C@H]2CO)c1	-43.5	-7.1	4.5	·	·
CCOC(=O)C1(CCOc2ccccc2)CCN(Cc2ccc(O)c(Cl)c2)CC1	-5.8	18.7	-0.1	6.5	110.8*
COCC(=O)Nc1ccc2c(c1)C(=O)N(C)[C@@H]1CC[C@@H](CC(=O)NCC(F)(F)F)O[C@@H]1CO2	-3.8	81.3*	3.8	·	·
COc1ccc2c3c([nH]c2c1)[C@@H](CO)N(C(=O)c1cccnc1)CC31CCN(C(=O)Nc2cccc(F)c2)CC1	7.3	6.8	4.2	·	·

Screening results: PubChem, Broad Institute
